# In the antibiotic and cytotoxicity screens of Wong et al. (2023):
# About 3,300 (8.5%) of roughly 39,000 compounds were called active. The sample holds actives, similar compounds and a random draw of the others, so the mix is not that of the screen.
# System: HepG2
# Experiment: cytotoxicity call (relative viability < 0.9)
# Conditions: 10 µM
row,Structure (SMILES),cytotoxicity call
1,C[C@H](CO)N1C[C@H](C)[C@@H](CN(C)C(=O)Nc2ccc3c(c2)OCO3)Oc2ccc(NC(=O)Cn3cnnn3)cc2C1=O,inactive
2,CN1C(=O)c2cc(NC(=O)c3ccc(C(F)(F)F)cc3)ccc2OC[C@@H]2O[C@H](CC(=O)NC3Cc4ccccc4C3)CC[C@@H]21,inactive
3,C[C@H](CO)N1C[C@H](C)[C@@H](CN(C)C(=O)Cc2ccncc2)Oc2cc(-c3cncnc3)ccc2S1(=O)=O,inactive
4,C[C@H]1CN([C@@H](C)CO)C(=O)c2cccc(NC(=O)CCCCCC(=O)Nc3ccccc3N)c2O[C@H]1CN(C)Cc1ccc(-c2ccccc2)cc1,inactive
5,C=CC[C@H](CC(=O)NCCO)C(=O)N[C@@H](COC(=O)[C@@H](CC=C)CC(=O)OC(C)(C)C)Cc1ccccc1,inactive
6,C[C@H](CO)N1C[C@H](C)[C@H](CN(C)Cc2ccc3c(c2)OCO3)Oc2ccc(NC(=O)Nc3ccc(C(F)(F)F)cc3)cc2CC1=O,active
7,C[C@H]1CN([C@@H](C)CO)C(=O)Cc2cc(NC(=O)Nc3ccc(C(F)(F)F)cc3)ccc2O[C@@H]1CN(C)C(=O)Nc1ccc2c(c1)OCO2,inactive
8,CCCCCCCCNC(C)C(O)c1ccc(SC(C)C)cc1 (stereo not given),active
9,O=C(C[C@@H]1CC[C@@H]2[C@H](COC[C@@H](O)CN2C(=O)c2ccccc2)O1)NCCCN1CCOCC1,inactive
10,CN(CCO)c1ccccn1,inactive
11,C[C@H](CO)N1C[C@H](C)[C@H](CN(C)Cc2ccc(C(F)(F)F)cc2)OCCCC[C@H](C)Oc2ccc(NC(=O)Nc3ccc(F)cc3)cc2C1=O,active
12,C[C@@H]1CN([C@H](C)CO)C(=O)c2cc(NS(=O)(=O)c3ccc(Cl)cc3)ccc2O[C@@H](C)CCCCO[C@@H]1CN(C)S(=O)(=O)c1cccs1,inactive
13,C[C@@H]1CCCCO[C@H](CN(C)C(=O)NC2CCCCC2)[C@H](C)CN([C@H](C)CO)C(=O)c2cc(NC(=O)Nc3ccc(F)cc3)ccc2O1,active
14,CCCNC(=O)N1C[C@@H](O)COC[C@H]2O[C@H](CC(=O)N3CCOCC3)CC[C@@H]21,inactive
15,CC(C)(C)c1csc(-c2ccc(-c3cccs3)s2)n1,inactive
16,COc1cccc(S(=O)(=O)N(C)C[C@H]2OCc3cnnn3CCCC(=O)N([C@H](C)CO)C[C@@H]2C)c1,inactive
17,CC(C)CC#Cc1ccc2c(c1)O[C@@H](CN(C)C(=O)Cc1ccncc1)[C@@H](C)CN([C@H](C)CO)S2(=O)=O,inactive
18,C[C@@H]1CN([C@H](C)CO)C(=O)c2cc(NC(=O)Nc3ccc(C(F)(F)F)cc3)ccc2O[C@@H](C)CCCCO[C@@H]1CN(C)C(=O)C1CCCCC1,active
19,C[C@H]1CN([C@@H](C)CO)C(=O)c2cccc(NC(=O)Nc3ccc(C(F)(F)F)cc3)c2O[C@@H]1CN(C)Cc1ccc(C(F)(F)F)cc1,active
20,C[C@@H]1CN([C@H](C)CO)C(=O)Cc2cc(NC(=O)CCC(F)(F)F)ccc2O[C@H]1CN(C)Cc1ccc(Oc2ccccc2)cc1,active
21,Cc1noc(C)c1NC(=O)N[C@@H]1C=C[C@H](CC(=O)N2CCN(C)CC2)O[C@H]1CO,inactive
22,C[C@@H]1CN([C@H](C)CO)C(=O)Cc2cc(NC(=O)Nc3ccc4c(c3)OCO4)ccc2O[C@@H]1CN(C)Cc1ccc(Cl)c(Cl)c1,inactive

row,Structure (SMILES),cytotoxicity call
1,C[C@H]1CN([C@@H](C)CO)C(=O)c2cc(NC(=O)CCN3CCOCC3)ccc2O[C@H]1CN(C)C(=O)Nc1ccc2c(c1)OCO2,inactive
2,COc1ccc(NC(=O)Nc2cccc3c2O[C@@H](CN(C)C(=O)Nc2ccc(C(F)(F)F)cc2)[C@H](C)CN([C@@H](C)CO)C3=O)cc1,inactive
3,C[C@@H]1CCCCO[C@H](CN(C)C(=O)Cc2ccccc2)[C@H](C)CN([C@@H](C)CO)C(=O)c2cc(NS(=O)(=O)c3ccc(Cl)cc3)ccc2O1,inactive
4,C[C@@H]1CN([C@H](C)CO)C(=O)c2cc(NC(=O)c3ccccc3)ccc2O[C@@H](C)CCCCO[C@H]1CN(C)C(=O)Nc1ccc(C(F)(F)F)cc1,inactive
5,O=C(C[C@@H]1CC[C@H](NC(=O)CN2CCOCC2)[C@H](CO)O1)NCCc1ccccc1,inactive
6,C[C@@H]1C=CNN1C(=O)c1cccnc1,inactive
7,COC(=O)c1c(C#N)c(N)nc2c1CCC2,inactive
8,COCCNC(=O)C[C@@H]1CC[C@H]2[C@@H](COC[C@@H](O)CN2S(=O)(=O)c2ccccc2C)O1,inactive
9,COc1ccc(NC(=O)N(C)C[C@@H]2Oc3c(NC(=O)c4cc(C)nn4C)cccc3C(=O)N([C@@H](C)CO)C[C@@H]2C)cc1,inactive
10,CCN(CC)CCNC(C(=O)OCCC(C)C)c1ccccc1.Cl.Cl (stereo not given),inactive
11,C[C@H]1CN([C@@H](C)CO)C(=O)c2cc(NC(=O)CCCN(C)C)ccc2O[C@@H]1CN(C)Cc1ccccc1,inactive
12,C[C@H](CO)N1C[C@H](C)[C@H](CN(C)C(=O)Nc2ccccc2)Oc2ccc(NC(=O)Nc3ccc(C(F)(F)F)cc3)cc2C1=O,active
13,CN(C)C1CCN(C(=O)c2cnc(-c3noc4cc(-c5ccccc5C(F)(F)F)ccc34)s2)CC1,active
14,COCC(=O)Nc1ccc2c(c1)C(=O)N(C)C[C@H](OC)[C@H](C)CN(Cc1cccc(F)c1)[C@@H](C)CO2,inactive
15,C[C@H](CO)N1C[C@H](C)[C@@H](CN(C)C(=O)Nc2ccc(C(F)(F)F)cc2)Oc2ccc(NC(=O)Nc3ccc(C(F)(F)F)cc3)cc2C1=O,active
16,COCC(=O)Nc1ccc2c(c1)C(=O)N(C)[C@H]1CC[C@@H](CC(=O)N3CCc4ccccc4C3)O[C@@H]1CO2,inactive
17,C[C@@H]1CN([C@H](C)CO)C(=O)c2cc(NS(=O)(=O)c3cccs3)ccc2O[C@@H](C)CCCCO[C@@H]1CN(C)Cc1ccc(C(=O)O)cc1,inactive
18,CCOC(=O)CC(=O)N1CCSC1COc1ccccc1OC (stereo not given),active
19,C[C@@H]1CCCCO[C@@H](CN(C)C(=O)NC2CCCCC2)[C@@H](C)CN([C@@H](C)CO)C(=O)c2cc(NS(=O)(=O)c3ccc(Cl)cc3)ccc2O1,inactive
20,C=C(NC(=O)C(=C)NC(=O)c1csc(C2=N[C@H]3c4csc(n4)[C@H]4NC(=O)c5csc(n5)[C@H](C(C)(O)[C@@H](C)O)NC(=O)[C@H]5CSC(=N5)C(=CC)NC(=O)[C@H]([C@@H](C)O)NC(=O)c5csc(n5)[C@]3(CC2)NC(=O)[C@H](C)NC(=O)C(=C)NC(=O)[C@H](C)NC(=O)[C@H]([C@H](C)CC)N[C@@H]2C=Cc3c([C@H](C)O)cc(nc3[C@H]2O)C(=O)O[C@@H]4C)n1)C(N)=O (stereo not given in full),active
21,CCNC(=O)C[C@H]1CC[C@H](NC(=O)C2CC2)[C@H](CO)O1,inactive
22,C[C@H]1CN([C@@H](C)CO)C(=O)CCCn2nncc2CO[C@H]1CN(C)Cc1ccc2c(c1)OCCN2C,inactive

row,Structure (SMILES),cytotoxicity call
1,CO[C@@H]1CN(C)C(=O)c2ccc(NC(=O)NC(C)C)cc2OC[C@H](C)N(Cc2ccc(-c3ccccn3)cc2)C[C@@H]1C,inactive
2,CN(C)CCCNC(=O)C[C@@H]1CC[C@@H]2[C@H](COC[C@H](O)CN2C(=O)Nc2cc(Cl)cc(Cl)c2)O1,inactive
3,CCc1nc2ccc(C(=O)NC3CCN(Cc4ccccc4)CC3)cn2c1N(C)Cc1cc2ccccc2s1,active
4,C[C@@H]1CN([C@@H](C)CO)C(=O)Cc2cc(NC(=O)Cn3cnnn3)ccc2O[C@@H]1CN(C)C(=O)Nc1ccc2c(c1)OCO2,inactive
5,Cc1noc(C)c1S(=O)(=O)Nc1ccc2c(c1)C(=O)N([C@@H](C)CO)C[C@@H](C)[C@@H](CN(C)C(=O)Nc1cccc3ccccc13)OCCCC[C@H](C)O2,inactive
6,C[C@H](CO)N1C[C@H](C)[C@H](CN(C)S(=O)(=O)c2ccc(Cl)cc2)OCc2ccccc2-c2c(n(C)c3ccccc23)C1=O,active
7,C[C@H]1CCCCO[C@H](CN(C)Cc2ccc(Cl)c(Cl)c2)[C@@H](C)CN([C@@H](C)CO)C(=O)c2cc(NC(=O)Nc3ccccc3)ccc2O1,inactive
8,COc1ccc(C#Cc2ccc3c(c2)[C@]2(C(=O)N3)[C@H](C(=O)O)[C@H]3C(=O)O[C@H](c4ccccc4)[C@H](c4ccccc4)N3[C@@H]2c2ccccc2OCCO)cc1,inactive
9,COc1ccc2cc1Oc1ccc(cc1)CC1c3c(cc4c(c3Oc3cc5c(cc3OC)CCN(C)C5C2)OCO4)CCN1C (stereo not given),active
10,Cc1ccc(S(=O)(=O)N(C)C[C@H]2Oc3ccc(N(C)C)cc3CC(=O)N([C@@H](C)CO)C[C@@H]2C)cc1,inactive
11,Cc1ccc(S(=O)(=O)N(C)C[C@H]2Oc3ccc(NS(=O)(=O)c4cn(C)cn4)cc3CC(=O)N([C@@H](C)CO)C[C@H]2C)cc1,inactive
12,CN1C(=O)c2cc(NC(=O)c3cnccn3)ccc2OC[C@H]2O[C@H](CC(=O)N[C@H]3CCN(Cc4ccccc4)C3)CC[C@@H]21,inactive
13,O=C(O)c1ccnc(C(=O)O)c1,inactive
14,C[C@@H]1CN([C@@H](C)CO)S(=O)(=O)c2ccc(C#Cc3ccncc3)cc2O[C@H]1CN(C)C(=O)Nc1ccc2c(c1)OCO2,active
15,COc1ccc(C#Cc2ccc3c(c2)[C@]2(C(=O)N3)[C@H](c3ccc(O)cc3)N3[C@H](c4ccccc4)[C@H](c4ccccc4)OC(=O)[C@H]3[C@@H]2C(=O)N2CCN(c3ncccn3)CC2)cc1,inactive
16,C[C@H]1CCCCO[C@H](CN(C)CC2CCCCC2)[C@@H](C)CN([C@@H](C)CO)C(=O)c2cc(NC(=O)c3ccccc3)ccc2O1,inactive
17,C[C@@H]1CN([C@@H](C)CO)C(=O)CCCn2nncc2CO[C@@H]1CN(C)Cc1cccc2c1OCCCO2,inactive
18,CC(=O)N1CC2(CCN(CC(=O)N3CCOCC3)CC2)C[C@@H]1C(=O)O,inactive
19,C[C@H](CO)N1C[C@H](C)[C@H](CN(C)Cc2ccncc2)Oc2ccc(NC(=O)CCCN(C)C)cc2C1=O,inactive
20,COc1ccc(S(=O)(=O)N(C)C[C@@H]2Oc3ccc(N(C)C)cc3C(=O)N([C@H](C)CO)C[C@H]2C)cc1,inactive
21,O=C1CCCSc2ccccc21,inactive
